Source: PubChem BioAssay (NCATS)
Results filed as inconclusive are left out. Active and inactive are the calls of the source. Calls come from the whole dose curve; as a rule, active = well fitted cell-killing curve with a large enough effect; inconclusive = small, poorly fitted or top-dose-only effect, or effect the other way; inactive = flat fitted curve, though single readings scatter.

Assays:
Assay in all cases: Primary qHTS to identify gynecologic anti-cancer compounds using libraries of approved drugs and bioactive compounds (AID 1345084); note: nearly all actives have a fitted effect of over 55% in size
[1] = tested on: C33A; details: Gynecologic cancer cell panel viability, ATPlite luminescence, 48 h; series mostly up to 57.5 µM
Summary of the method: (§1)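 Cells, 1,000 per well, were allowed to settle for 16 h at 37 C before compound addition. Five concentrations were tested for 48 h, and viability was read by ATPlite luminescence after 15 min at room temperature.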

[2] = tested on: CAOV3; details: Gynecologic cancer cell panel viability, ATPlite luminescence, 48 h; series mostly up to 57.5 µM
Summary of the method: as §1

[3] = tested on: CASKI; details: Gynecologic cancer cell panel viability, ATPlite luminescence, 48 h; series mostly up to 57.5 µM
Summary of the method: as §1

[4] = tested on: Es-2; details: Gynecologic cancer cell panel viability, ATPlite luminescence, 48 h; series mostly up to 57.5 µM
Summary of the method: as §1

[5] = tested on: HeLa; details: Gynecologic cancer cell panel viability, ATPlite luminescence, 48 h; series mostly up to 57.5 µM
Summary of the method: as §1

[6] = tested on: Hek293T; details: Gynecologic cancer cell panel viability, ATPlite luminescence, 48 h, control line for the selectivity index; series mostly up to 57.5 µM
Summary of the method: as §1

[7] = tested on: JEG-3; details: Gynecologic cancer cell panel viability, ATPlite luminescence, 48 h; series mostly up to 57.5 µM
Summary of the method: as §1

[8] = tested on: OV90; details: Gynecologic cancer cell panel viability, ATPlite luminescence, 48 h; series mostly up to 57.5 µM
Summary of the method: as §1

[9] = tested on: PA-1; details: Gynecologic cancer cell panel viability, ATPlite luminescence, 48 h; series mostly up to 57.5 µM
Summary of the method: as §1

[10] = tested on: SKOV3; details: Gynecologic cancer cell panel viability, ATPlite luminescence, 48 h; series mostly up to 57.5 µM
Summary of the method: as §1

[11] = tested on: Tov-21-G; details: Gynecologic cancer cell panel viability, ATPlite luminescence, 48 h; series mostly up to 57.5 µM
Summary of the method: as §1

[12] = tested on: Tov112D; details: Gynecologic cancer cell panel viability, ATPlite luminescence, 48 h; series mostly up to 57.5 µM
Summary of the method: as §1
% is set by controls: 0 for no effect and ±100 for the full control effect.

C=C1C(=O)OC2CC(C)=C(C(C)CCCO)C(O)C12 (stereo unspecified)
inactive: Potency [1] | Potency [2] | Potency [3] | Potency [4] | Potency [5] | Potency [6] | Potency [7] | Potency [8] | Potency [9] | Potency [10] | Potency [11] | Potency [12]

CC(=O)N[C@@H](CCCCN)C(=O)N(C)[C@@H](CC(C)C)C(=O)N[C@H](C(=O)N(C)[C@@H](Cc1ccccc1)C(=O)N[C@H](Cc1ccccc1)C(N)=O)C(C)C
inactive: activity change, negative = cytotoxicity [1] 18.7% [at 6.55 µM] | activity change, negative = cytotoxicity [2] 6.22% [at 6.55 µM] | activity change, negative = cytotoxicity [3] 2.04% [at 6.55 µM] | activity change, negative = cytotoxicity [4] -0.643% [at 6.55 µM] | activity change, negative = cytotoxicity [5] 16.5% [at 6.55 µM] | activity change, negative = cytotoxicity [6] 8.12% [at 6.55 µM] | activity change, negative = cytotoxicity [7] -0.179% [at 6.55 µM] | activity change, negative = cytotoxicity [8] -1.74% [at 6.55 µM] | activity change, negative = cytotoxicity [9] 7.96% [at 6.55 µM] | activity change, negative = cytotoxicity [10] 0% [at 6.55 µM] | activity change, negative = cytotoxicity [11] 3.25% [at 6.55 µM] | activity change, negative = cytotoxicity [12] 6.63% [at 6.55 µM]

C=C(C(=O)O)C1CCC2(C)CCCC(C)(O)C2C1 (stereo unspecified)
inactive: Potency [1] | Potency [2] | Potency [3] | Potency [4] | Potency [5] | Potency [6] | Potency [7] | Potency [8] | Potency [9] | Potency [10] | Potency [11] | Potency [12]

CC1C(=O)CC2C3CCC(C(=O)O)C12CC3(C)CO (stereo unspecified)
inactive: Potency [1] | Potency [2] | Potency [3] | Potency [4] | Potency [5] | Potency [6] | Potency [7] | Potency [8] | Potency [9] | Potency [10] | Potency [11] | Potency [12]

CC(=O)O[C@H]1CC[C@H](C)[C@@]2(C)[C@H](OC(C)=O)c3c(C)coc3C(=O)[C@H]12
inactive: Potency [1] | Potency [2] | Potency [3] | Potency [4] | Potency [5] | Potency [6] | Potency [7] | Potency [8] | Potency [9] | Potency [10] | Potency [11] | Potency [12]

COC(=O)[C@H](O)[C@H]1C(C)(C)[C@H](OC(=O)C(C)C)[C@@]2(O)C(=O)[C@]1(C)C1CC[C@]3(C)C(CC(=O)O[C@H]3c3ccoc3)[C@]13O[C@@H]32 (stereo partly specified)
inactive: Potency [1] | Potency [2] | Potency [3] | Potency [4] | Potency [5] | Potency [6] | Potency [7] | Potency [8] | Potency [9] | Potency [10] | Potency [11] | Potency [12]

C=C(C(=O)O)C1CCC2(C)CCC(O)C(=C)C2C1 (stereo unspecified)
inactive: Potency [1] | Potency [2] | Potency [3] | Potency [4] | Potency [5] | Potency [6] | Potency [7] | Potency [8] | Potency [9] | Potency [10] | Potency [11] | Potency [12]

OC[C@H]1O[C@@H](Oc2cc(O)c3c(c2)O[C@@H](c2ccc(O)cc2)[C@H](O)C3)[C@H](O)[C@@H](O)[C@@H]1O
inactive: Potency [1] | Potency [2] | Potency [3] | Potency [4] | Potency [5] | Potency [6] | Potency [7] | Potency [8] | Potency [9] | Potency [10] | Potency [11] | Potency [12]
